Source: the supplement of paper PMC11417369
± gives the standard deviation of the averaged measurements. The full ranking holds about 25,000 sequences; the median of “ln(normalized median fluorescence intensity)” is about 10, and the highest 2% start at about 12. This is one part of a sample in which the highest values are shown more often than they occur.

Test system: PfAP2-G AP2 domain (GST-tagged)
Test: gcPBM binding intensity (ln(normalized median fluorescence intensity)); higher = stronger DNA binding
In short: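 GST-tagged P. falciparum DNA-binding domains, expressed in E. coli (about 25 μg on average), were applied for 1 h to an Agilent 4 × 180k array of primer-extended double-stranded 36-bp intergenic genomic probes plus negative controls. The binding buffer was 1× PBS with 1% milk, 0.2 mg/ml BSA, 0.5% salmon testes DNA and 0.03% Triton X-100. Bound protein was detected with Alexa488 anti-GST antibody and scanned at 488 nm. Binding intensity is the highest Masliner-normalised natural-log median intensity across replicate spots of either probe orientation.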

| Sequence | gcPBM binding intensity (ln) |
| --- | --- |
| AAGGTATAATATATTTGTACATATACATTTTTGAAT [XGTACX_site6493] | 10.9 ± 0.61 |
| ATATAATAAACGTGTACACAATTAAATTATTATATA [CACACA_site5017] | 11.7 ± 1.1 |
| ATATAATATTTATATGTACACACCTTAATCCTTAAA [CACACA_site3555] | 11.3 ± 0.81 |
| TACATTTATAATAATACACACATAAATTTACATTTT [CACACA_site3463] | 10.1 ± 0.16 |
| TTAATACCCAGACACACACACACAAAATAAAATACA [CACACA_site7968] | 10.2 ± 0.4 |
| TTAAAAATATTATGTACACACATTTTAGATATTTGT [CACACA_site1846] | 11.6 ± 0.77 |
| TAGTTAATATGAAAAAGTACACGTTTCAGTGAAAGT [XGTACX_site7402] | 11.7 ± 1 |
| AATGGTTCAACGTAGTGTACGTAATAAATAATAAAT [XGTACX_site8668] | 11.8 ± 0.95 |
| TGTAATAATTATTGCACGCACACAAAAACCTATAGA [CACACA_site2932] | 10.7 ± 0.4 |
| AATAAATAAATATATTGTACATATATATATATATAT [XGTACX_site8627] | 11 ± 0.53 |
| ATATTGTGTTATAAATGTACACAATTTCCTTTCATA [XGTACX_site7481] | 11.3 ± 0.79 |
| AAATTACTGTAAAAAAGTACAGAAGTTCTTATTTTT [XGTACX_site7416] | 11.5 ± 0.93 |
| TTTATTATTTTTAGGAGTACACAAAATAAAACAAAT [XGTACX_site8841] | 11.6 ± 1 |
| GAAACGTTTTTGAGTAGTACACACACAATAAGGATG [XGTACX_site6809] | 11.7 ± 1.1 |
| CGTTACACAAAAATATGTACATATATACATATATAT [XGTACX_site4631] | 11.1 ± 0.64 |
| CAAACAAACGGACACACACACACACCCAAAAATGAT [CACACA_site5363] | 11.2 ± 0.69 |
| ATTTATTTTGTTGTTGTTTTTATTTGATTGTTTTAT [CACACA_negctrl_site1275] | 9.785 ± 0.007 |
| TTATTTATTTATATAGTGCAATAAACACATAAATAG | 10.1 ± 0.26 |
| ACTTCATTTTATAAGTGTACATAATTTGTTTATATA [XGTACX_site5453] | 11.5 ± 0.85 |
| TGCTGTATATTTTTCTGTACACATTTATATATTCCA [XGTACX_site6244] | 11.6 ± 0.87 |
| CACTTTTTTTAAATGTGTACGTATATGAAAATATCA [XGTACX_site4854] | 11.7 ± 1 |
| TTATAAAACACAAAATGTACAAAAAATTATAATTAA [XGTACX_site6859] | 10.7 ± 0.33 |

| Sequence | gcPBM binding intensity (ln) |
| --- | --- |
| AATAATTTAATACATACACACGTATATCTTTTTTTT [CACACA_site8632] | 9.955 ± 0.078 |
| ATAAAAGATATTTTTACACACTTTTGATGAGATCGT [CACACA_site3053] | 10.08 ± 0.057 |
| ATACATAAATTTTGTACACACAAAAAAAAAAAAGCT [CACACA_site1351] | 11.2 ± 0.87 |
| AAAAATGAAAGGTGTACACATACAAACATAGAAAGA [CACACA_site5020] | 11.7 ± 0.94 |
| TAAATTATAACGTGCACACATATTTAAAATGAAATG [CACACA_site2820] | 10.6 ± 0.45 |
| AATAGCCCATATGGAATACACACTGAAAATAAAAAA [CACACA_site3373] | 10.3 ± 0.26 |
| TATGTGTAATATTTTTGTACAGAAAAAAAAAAAAAA [XGTACX_site7075] | 10.8 ± 0.77 |
| GAAAATAGCTAAAATACACACAATTAAAAATTATTA [CACACA_site3506] | 9.84 ± 0.16 |
| TGTTTCTAAAAAAAAGGTACACATATATATAATATA [XGTACX_site3217] | 11.4 ± 0.93 |
| AATTAAAAAAAATACACACACACATACACATATATA [CACACA_site3298] | 10.2 ± 0.22 |
| CTTAAAATGATAATATGTACACATAAATAATATATA [XGTACX_site8330] | 11.5 ± 0.76 |
| CTCATCCTTACATACACACACATATATATATATATA [CACACA_site103] | 10.3 ± 0.41 |
| ATATATTATCAACTTACACACAGAAAAATATAATAA [CACACA_site293] | 9.975 ± 0.092 |
| GTATGTATATTTATCTGTACATATTTATGTATTCTT [XGTACX_site2112] | 11.2 ± 0.64 |
| GACATTAAAATGAAATATACATATATATGTATATAT [TGCATGCA_negctrl_site601] | 9.635 ± 0.049 |
| ATATATACCTAAGACACACACATATAGATTTATATA [CACACA_site6498] | 9.97 ± 0.028 |
| TAATACATACACACATGTACATACAGAAATAAATAA [XGTACX_site3245] | 11.2 ± 0.81 |
| TCGAACGTATCATGTGTACACACAAATTGTTTTTTT [CACACA_site8623] | 11.6 ± 0.86 |
| AAAAAAAATTAAATAAATAAATATACACATATATAT [GTGCAC_negctrl_site394] | 9.47 ± 0.26 |
| TATTTCAAATGTTATGTGCACATATTAATCCTACTT [GTGCAC_site9738] | 10.5 ± 0.28 |
| TTTATATGTATGAAGTGTACACATATATTGTATTTT [XGTACX_site5731] | 11.6 ± 0.82 |
| TGAAATAAAATTTGTACACACATATATATATATATA [CACACA_site586] | 11.1 ± 0.81 |
